Bioassay records: PubChem, Sanford-Burnham Center for Chemical Genomics
CF NFkB block: blocks PAF-induced NF-kB reporter in cystic fibrosis cells; 360,000 compounds, 0.86% hits; inhibition, % at 5 µM; KKLEB NF-kB-GFP reporter, GFP fluorescence overnight; AID 588850;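 active = at least 50% inhibition at 5 µM, scaled per plate between neutral and stimulator controls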;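 also: PAF is a Pseudomonas aeruginosa culture filtrate used as stimulus; plate controls were PAF-stimulated DMSO wells for no effect and unstimulated DMSO wells for full effect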
HIF-2a block: inhibitors of HIF-2a; AID 624352; inhibition, % at 18.8 µM; 360,000 compounds, 0.72% hits; 786-0 RCC cells HIF-2a reporter, luciferase luminescence, overnight;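 active = inhibition of the luminescence signal of 40% or more relative to plate controls, in a single-dose primary screen at 18.75 µM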
KKLEB tox: CF airway cell cytotoxicity counter-screen. 360,000 compounds, 0.36% hits. activity change (cytotoxicity), % at 5 µM. KKLEB CF airway cells viability, ATPlite luminescence, overnight; hits give low values; cells stimulated with P. aeruginosa culture filtrate. AID 602141;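 active = corrected activity change at or below -50% at 5 µM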
Peg3 promoter: inhibitors of Peg3 promoter. HeLa PEG-Prom luciferase reporter, luminescence, overnight. inhibition, % at 20 µM. 360,000 compounds, 1.7% hits;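 active = inhibition of at least 50% at 20 µM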
TWEAK-Fn14 inh: inhibitors of TWEAK-Fn14 interaction signaling; 360,000 compounds, 2% hits; TWEAK-stimulated Fn14 reporter cells, luciferase luminescence, 8 h; inhibition, % at 10 µM; AID 1159606; in the data active = inhibition above about 50%
TROY signal inh: TROY signaling inhibition. Q293 LMP1-TROYcd NF-kB luciferase reporter, 4 h. inhibition, % at 10 µM. 360,000 compounds, 0.98% hits;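 active = compounds whose plate-normalised and pattern-corrected inhibition of the luciferase reporter signal at the single screening dose is 50% or more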
An asterisk follows results filed as active; / = not tested or not shown. This is a sample that favours compounds with a hit; in the whole collection about 4% have one here.

SMILES	CF NFkB block	HIF-2a block	KKLEB tox	Peg3 promoter	TWEAK-Fn14 inh	TROY signal inh
CC(NC(=O)c1ccccc1)c1nnc(SCc2nc3ccccc3c(=O)[nH]2)n1C (centres undefined)	-11	4	11	5	-9	-1
COc1ccc(OC)c(S(=O)(=O)Nc2cc3c4c(c2)CCC(=O)N4CCC3)c1	4	-1	-8	-15	-7	-14
CC[N+](C)(C)CC/C=C1/c2ccccc2Sc2ccc(Cl)cc21	-18	16	5	-4	4	15
COc1cccc2sc(Nc3nc4ccc(NC(C)=O)cc4s3)nc12	-23	-190	-5	-73	51*	-40
CCCCNC(=O)c1nc(-c2cnc(C)cn2)oc1-c1ccc(Cl)cc1	/	-27	/	/	/	/
CCN(CC)CCN1C(=O)c2cccc3cc(N)cc(c23)C1=O	-72	25	-8	51*	-19	-7
CCOC(=O)c1cnc2c(c(C)nn2-c2ccc(C)cc2)c1Cl	23	6	-3	101*	41	-37
CC(C)Cn1nc(NC(=O)c2cccs2)c2cc3ccccc3nc21	1	6	8	4	-14	9
COc1ccc(C(C)(NC(C)=O)c2nc(-c3cccc(F)c3)cs2)cc1 (centres undefined)	18	10	6	0	-24	-7
CCOc1ccc2c(c1)C(C)=CC(C)(C)N2	8	0	0	10	35	-4
O=C(O)CSCC(=O)Nc1ccc(-c2nc3ccccc3s2)cc1	-14	-112	14	-148	71*	42
CC(C)(C)C1CCN2CCC[C@](c3ccccc3)(C1)C2OCCCO (some centres undefined)	/	-2	/	/	3	10
CN1/C(=C\C(=O)c2cncc(Br)c2)C(C)(C)c2ccccc21	26	-71	-10	-18	56*	16
COc1cccc(-c2cnc3c(NC(C)=O)cc(-c4ccc(C(=O)NC5CC5)cc4)cn23)c1	10	10	3	6	16	6
CCCS(=O)(=O)c1c(S(=O)(=O)CCC)c2c(C)cccn2c1C(=O)N/N=C/c1cc(O)cc(O)c1	11	10	0	53*	-43	-2
COC(=O)c1[nH]c2ccccc2c1NC(=O)CN1CCN(C(=O)c2ccco2)CC1	9	6	0	16	87*	/
O=C(OCC(=O)N1CCc2ccccc2C1)c1ccc(Cl)c([N+](=O)[O-])c1	12	24	-6	99*	8	-7
CN=c1scc(-c2ccc(F)cc2)n1/N=C/c1ccc(O)c(O)c1	13	-103	-27	16	88*	76*
C=CCN1C(=O)S/C(=C/c2ccsc2)C1=O	-14	-63	-4	-173	-14	-79
OC[C@@H]1CN(Cc2ccc3c(c2)OCO3)C[C@H](n2cnc3c(N4CCN(c5ccccc5)CC4)ncnc32)O1	16	1	5	12	10	19
Cc1ccc(OCC(=O)NC(=S)Nc2ccccn2)c(Br)c1	-23	22	-17	17	91*	79*
Cc1ccc([N+](=O)[O-])cc1Nc1nc(N2CCCC2)nc(N2CCCC2)n1	1	21	-4	31	52*	-6
Cc1ccc(NC(=O)CCN2C(=O)NC(C)(C)C2=O)cc1F	5	5	-4	2	5	-5
O=C(NCC(c1ccco1)N1CCc2ccccc2C1)C(=O)Nc1ccc(F)cc1F (centres undefined)	5	3	22	19	7	1
O=C(NCC1CCCN(Cc2ccc3c(c2)OCCO3)C1)c1ccc2c(c1)OCO2 (centres undefined)	4	19	-10	0	-4	-24
SMILES	CF NFkB block	HIF-2a block	KKLEB tox	Peg3 promoter	TWEAK-Fn14 inh	TROY signal inh
COc1cc(/C=C/C2=NNC(=O)CC2)cc(OC)c1OC	-12	14	5	61*	-1	7
CCC(Sc1nc(C)cc(C)n1)C(=O)Nc1ccc(Cl)cn1 (centres undefined)	-7	11	6	11	59*	/
COc1ccc(C(=O)NCCCCc2ccccc2)cc1	1	-63	-2	-20	2	-40
Cc1nn(C)c(C)c1CN(C)C(=O)c1nn2c(c1Br)NC(c1cccs1)CC2C(F)(F)F (centres undefined)	10	26	-2	24	3	-1
CC(C)Oc1ccc(S(=O)(=O)N2CCOCC2)cc1NC(=O)CSC(=S)N1CCCC1	-6	17	11	22	-4	3
CCOc1ccc(NC(=O)CN(C)C(=O)c2ccc(C)o2)cc1OCC	9	8	-7	0	8	10
CC(C)n1cnc2c(NCc3ccc(S(N)(=O)=O)cc3)nc(NCc3ccc(S(N)(=O)=O)cc3)nc21	-12	4	-3	-11	-12	-8
COc1ccc(CCN2CCCn3c2nc2c3c(=O)[nH]c(=O)n2C)cc1OC	12	12	-1	14	14	7
N#Cc1cnn2cc(-c3ncc(C(F)(F)F)cc3Cl)cnc12	-13	-100	1	-1	-10	-69
N#C/C(=N\Nc1ccccc1)C(N)=S	18	-7	-5	6	30	31
O=C(NNC(=O)c1cc(-c2ccncc2)nc2ccccc12)Nc1ccc(F)cc1	-4	1	-3	-5	24	15
CC(C(=O)NC1CCCc2ccccc21)N1CCN(c2ccc(F)cc2)CC1 (centres undefined)	10	7	-4	13	14	13
CC(NC(=O)Cn1ncc(Cl)c(Cl)c1=O)C12CC3CC(CC(C3)C1)C2 (centres undefined)	84*	91*	-78*	97*	103*	87*
COc1ccc(/C(C)=N/OCC(=O)N=Nc2c(O)[nH]c3ccc(Br)cc23)cc1	47	-10	-53*	3	9	17
O=C1C=C(Nc2cccnc2)c2ccccc2C1=O	54*	17	10	25	2	17
COc1cc(C(=O)ON=C2C3CC4CC(C3)CC2C4)cc(OC)c1OC	4	-6	4	76*	-24	1
CS(=O)(=O)N1CCc2cc(-c3csc(NC(=O)C(c4ccccc4)c4ccccc4)n3)ccc21	-22	-22	15	11	2	3
O=C1/C(=C/c2cccc([N+](=O)[O-])c2)CCc2ccccc21	24	-43	-16	27	93*	-39
CC1CCCCC1NC(=O)COC(=O)c1c2c(nc3ccccc13)/C(=C/c1ccco1)CC2 (centres undefined)	-10	-4	0	-19	50*	0
CCCc1ccc(OC(=O)c2cccs2)cc1	-3	-3	-2	-23	-26	-11
O=C(/C=C/c1ccc(O)cc1)c1ccc(NC2=C(N3CCCCC3)C(=O)c3ccccc3C2=O)cc1	55*	-62	-15	-46	53*	5
CC(NS(=O)(=O)OCC(Cl)(Cl)Cl)c1ccc(Br)cc1 (centres undefined)	-9	21	17	11	6	8
CC(=O)Nc1cccc(-c2csc(N)n2)c1	-20	5	3	1	-4	15
